Source: PubChem BioAssay (NCATS)
Inconclusive results are not listed. Activity calls are given as the source filed them. Unless noted, the call rests on the fitted dose curve.

Key:
[1] = Validation screen for inhibitors of Lassa infection (AID 463096); further: potency means the concentration at half of the fitted maximal effect
[2] = Inducers of the Endoplasmic Reticulum Stress Response (ERSR) in human glioma: Validation (AID 504836; active means well fitted curve in the direction sought with a large enough effect)
In short: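 Stably transfected U87-MG glioma cells carrying a GRP78-based luciferase sensor; 16 h compound incubation. Luminescence end-point read 10 min after Bright-Glo addition at room temperature.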

[3] = qHTS for Inhibitors of the Functional Ribonucleoprotein Complex (vRNP) of Lassa (LASV) Arenavirus: LASV Primary Screen - GLuc reporter signal (AID 1347082; calls by dose curve; tested in HEK293 reporter line; further: series mostly up to about 57 µM; nearly all actives have a fitted effect of over 60% in size)
[4] = qHTS for Inhibitors of the Functional Ribonucleoprotein Complex (vRNP) of Lassa (LASV) Arenavirus: Viability assay - alamar blue signal for LASV Primary Screen (AID 1347083; calls by dose curve; tested in HEK293 reporter line; further: series mostly up to about 57 µM; nearly all actives have a fitted effect of over 80% in size)
[5] = qHTS for Inhibitors of the Functional Ribonucleoprotein Complex (vRNP) of Lymphocytic Choriomeningitis Arenaviruses (LCMV): Viability assay - alamar blue signal for LCMV Primary Screen (AID 1347085; calls by dose curve; tested in HEK293 reporter line; further: series mostly up to about 57 µM; nearly all actives have a fitted effect of over 80% in size)
[6] = biological target: Nucleoprotein (Lymphocytic choriomeningitis virus (strain Armstrong)) (UniProt P09992); experiment: qHTS for Inhibitors of the Functional Ribonucleoprotein Complex (vRNP) of Lymphocytic Choriomeningitis Arenaviruses (LCMV): LCMV Primary Screen - GLuc reporter signal (AID 1347086); further: series mostly up to about 57 µM; nearly all actives have a fitted effect of over 70% in size

Measured: Potency

Sequence of Nucleoprotein (Lymphocytic choriomeningitis virus (strain Armstrong)) (P09992 whole entry, looked up): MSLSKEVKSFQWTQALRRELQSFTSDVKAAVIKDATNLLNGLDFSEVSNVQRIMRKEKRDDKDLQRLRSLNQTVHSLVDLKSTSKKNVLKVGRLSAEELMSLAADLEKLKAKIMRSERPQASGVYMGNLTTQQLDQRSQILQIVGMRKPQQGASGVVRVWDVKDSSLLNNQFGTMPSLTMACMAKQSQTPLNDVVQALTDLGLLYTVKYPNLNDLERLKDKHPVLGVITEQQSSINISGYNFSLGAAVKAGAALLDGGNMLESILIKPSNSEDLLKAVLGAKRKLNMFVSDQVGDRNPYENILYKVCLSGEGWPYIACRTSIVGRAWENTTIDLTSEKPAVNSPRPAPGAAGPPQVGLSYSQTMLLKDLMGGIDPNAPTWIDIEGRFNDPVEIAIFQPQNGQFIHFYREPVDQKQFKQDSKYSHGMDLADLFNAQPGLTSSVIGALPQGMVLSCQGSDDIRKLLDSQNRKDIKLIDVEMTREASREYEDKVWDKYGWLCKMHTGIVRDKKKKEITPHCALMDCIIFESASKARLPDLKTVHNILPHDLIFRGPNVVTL

CC(N)=NCCCC[C@@H](N)C(=O)O
inactive: [1] | [2] | [3] | [4] | [5] | [6]

C=CCN1CCc2c(cc(O)c(O)c2Br)[C@@H](c2ccccc2)C1
inactive: [1] | [2] | [3] | [4] | [5] | [6]

CCCCCCCCCCCCCCCCCCNC(=O)OCC(COP(=O)([O-])OCC[n+]1ccsc1)OC (stereo unspecified)
inactive: [1] | [2] | [3] | [4] | [5] | [6]

COC1(C2=NCCN2)COc2ccccc2O1 (stereo unspecified)
inactive: [1] | [2] | [3] | [4] | [5] | [6]

Cc1ccc(C(=O)O[C@H](C(=O)O)[C@@H](OC(=O)c2ccc(C)cc2)C(=O)O)cc1 (tested in a mixture with another compound)
inactive: [1] | [2] | [3] | [4] | [5] | [6]

CC(=O)/C(C)=N/O
inactive: [1] | [2] | [3] | [4] | [5] | [6]

COC(=O)C(N)Cc1ccc(Cl)cc1 (stereo unspecified)
inactive: [1] | [2] | [3] | [4] | [5] | [6]

C=C(C)C1CC=C(C(=O)O)CC1 (stereo unspecified)
inactive: [1] | [2] | [3] | [4] | [5] | [6]

CCCCCC(O)CCCC(=O)O (stereo unspecified)
inactive: [1] | [2] | [3] | [4] | [5] | [6]

CC1CN(S(=O)(=O)c2cccc3cnccc23)CCN1 (stereo unspecified)
inactive: [1] | [2] | [3] | [4] | [5] | [6]

NC(C(=O)N[C@@H]1C(=O)N2C(C(=O)O)=C(Cl)CS[C@H]12)c1ccccc1 (stereo partly specified)
inactive: [1] | [2] | [3] | [4] | [5] | [6]

O=C(O)C1CCCNC1 (stereo unspecified)
inactive: [1] | [2] | [3] | [4] | [5] | [6]

Nc1ccc(CCNc2ncnc3c2ncn3C2OC(CO)C(O)C2O)cc1 (stereo unspecified)
inactive: [1] | [2] | [3] | [4] | [5] | [6]

CC(C)(C)NCC(O)COc1cccc2[nH]c(=O)[nH]c12 (stereo unspecified)
inactive: [1] | [2] | [3] | [4] | [5] | [6]

CN1C2CCC1CC(OC(=O)C(O)c1ccccc1)C2 (stereo unspecified)
inactive: [1] | [2] | [3] | [4] | [5] | [6]

NC1(C(=O)O)CCc2cc(C(=O)O)ccc21 (stereo unspecified)
inactive: [1] | [2] | [3] | [4] | [5] | [6]

NCC(O)c1ccc(O)c(O)c1 (stereo unspecified)
inactive: [1] | [2] | [3] | [4] | [5] | [6]

CCCCCCCCCCCCCCCC(=O)NCC(COP(=O)([O-])OCC[N+](C)(C)C)OCC (stereo unspecified)
active: [1] 11.2 µM
inactive: [2] | [3] | [4] | [5] | [6]

CO/N=C(\C(=O)N[C@@H]1C(=O)N2C(C(=O)O)=C(CSc3nc(=O)c(O)nn3C)CSC12)c1csc(N)n1 (stereo partly specified)
inactive: [1] | [2] | [3] | [4] | [5] | [6]

CC(C)NCC(O)COc1ccc(CC(N)=O)cc1 (stereo unspecified)
inactive: [1] | [2] | [3] | [4] | [5] | [6]

C#CCN1C(C)=C(C(=O)OC)C(c2cccc([N+](=O)[O-])c2)C(C(=O)OCC)=C1C (stereo unspecified)
inactive: [1] | [2] | [3] | [4] | [5] | [6]

CCCCCCCCCCCCCCCCCCOC[C@H](COP(=O)([O-])OCC[N+](C)(C)C)OC
inactive: [1] | [2] | [3] | [4] | [5] | [6]

N[C@H]1CONC1=O
inactive: [1] | [2] | [3] | [4] | [5] | [6]

NC1CCN(O)C1=O (stereo unspecified)
inactive: [1] | [2] | [3] | [4] | [5] | [6]

Cc1cccc(C)c1OCC(N)C(C)C (stereo unspecified)
inactive: [1] | [2] | [3] | [4] | [5] | [6]

COc1cc(C(O)C(=O)O)ccc1O (stereo unspecified)
inactive: [1] | [2] | [3] | [4] | [5] | [6]

O=C1O/C(=C/Br)CCC1c1cccc2ccccc12 (stereo unspecified)
inactive: [1] | [2] | [3] | [4] | [5] | [6]

CC(C)(C)c1onc(OCP(=O)(O)O)c1CC(N)C(=O)O (stereo unspecified)
inactive: [1] | [2] | [3] | [4] | [5] | [6]

C=CCN1CCc2cc(O)c(O)cc2C(c2ccccc2)C1 (stereo unspecified)
inactive: [1] | [2] | [3] | [4] | [5] | [6]

CC1C(=O)N(C)C(=O)c2nc[nH]c21 (stereo unspecified)
inactive: [1] | [2] | [3] | [4] | [5] | [6]

COc1cc(C(O)CO)ccc1OS(=O)(=O)O (stereo unspecified)
inactive: [1] | [2] | [3] | [4] | [5] | [6]

CC(/C=C/c1cccc(Oc2ccc(F)cc2)c1)N(O)C(N)=O (stereo unspecified)
inactive: [1] | [2] | [3] | [4] | [5] | [6]

CNCCC(Oc1ccccc1C)c1ccccc1 (stereo unspecified)
inactive: [1] | [2] | [3] | [4] | [5] | [6]

N=S(=O)(O)Cc1noc2ccccc12
inactive: [1] | [2] | [3] | [4] | [5] | [6]

COC(=O)[C@H]1[C@H]2C[C@H]3c4[nH]c5ccccc5c4CCN3C[C@H]2CC[C@@H]1O
inactive: [1] | [2] | [3] | [4] | [5] | [6]

Cn1c(=O)c2c(nc(/C=C/c3cccc(Cl)c3)n2C)n(C)c1=O
inactive: [1] | [2] | [3] | [4] | [5] | [6]

CCCCOc1cc(CC2CNC(=O)N2)ccc1OC (stereo unspecified)
inactive: [1] | [2] | [3] | [4] | [5] | [6]

CCCCCCCCCCCCCCCC(=O)OC(CC(=O)O)C[N+](C)(C)C (stereo unspecified)
inactive: [1] | [2] | [3] | [4] | [5] | [6]

CN1C2CCC1CC(OC(=O)c1c[nH]c3ccccc13)C2 (stereo unspecified)
inactive: [1] | [2] | [3] | [4] | [5] | [6]

COC(=O)C(C)(N)Cc1ccc(O)cc1 (stereo unspecified)
inactive: [1] | [2] | [3] | [4] | [5] | [6]

CN1CCc2cc(O)c(O)cc2C(c2ccccc2)C1 (stereo unspecified)
inactive: [1] | [2] | [3] | [4] | [5] | [6]

C=CC1(C)CC(=O)C2(O)C(C)(O1)C(OC(C)=O)C(O)C1C(C)(C)CCC(O)C12C (stereo unspecified)
inactive: [1] | [2] | [3] | [4] | [5] | [6]

CCCC[C@@]1(C2CCCC2)Cc2cc(OCC(=O)O)c(Cl)c(Cl)c2C1=O
inactive: [1] | [2] | [3] | [4] | [5] | [6]

CN(C)CCC(c1ccc(Cl)cc1)c1ccccn1 (stereo unspecified)
inactive: [1] | [2] | [3] | [4] | [5] | [6]

CC(C)C[C@H](NC(=O)[C@H](O)[C@H](N)Cc1ccccc1)C(=O)O
inactive: [1] | [2] | [3] | [4] | [5] | [6]

c1ccc(C2CN3CCSC3=N2)cc1 (stereo unspecified)
inactive: [1] | [2] | [3] | [4] | [5] | [6]

O=C(O)[C@@H]1C[C@H](C(=O)O)N1
inactive: [1] | [2] | [3] | [4] | [5] | [6]

CCCCCCCCCCCCCCCCCC(=O)OC(CC(=O)O)C[N+](C)(C)C (stereo unspecified)
inactive: [1] | [2] | [3] | [4] | [5] | [6]

Oc1cc2c(cc1O)C(c1ccccc1)CNCC2 (stereo unspecified)
inactive: [1] | [2] | [3] | [4] | [5] | [6]

CC(C)C[C@H](NC(=O)C1OC1C(=O)O)C(=O)NCCCCN=C(N)N (stereo partly specified)
inactive: [1] | [2] | [3] | [4] | [5] | [6]

NCCC1CCCC(CCN)N1 (stereo unspecified)
inactive: [1] | [2] | [3] | [4] | [5] | [6]

CCCCCCCCCC(=O)NC(CN1CCOCC1)[C@H](O)c1ccccc1 (stereo partly specified)
inactive: [1] | [2] | [3] | [4] | [5] | [6]

NC(N)=N[C@@H](CCC(=O)O)C(=O)O
inactive: [1] | [2] | [3] | [4] | [5] | [6]

Cc1cccc(C2CN(C)CCc3c2cc(O)c(O)c3Cl)c1 (stereo unspecified)
inactive: [1] | [2] | [3] | [4] | [5] | [6]

N[C@@H](CCCC(=O)O)C(=O)O
inactive: [1] | [2] | [3] | [4] | [5] | [6]

CC(=O)N[C@H](C(=O)O)C(C)(C)SN=O
inactive: [1] | [2] | [3] | [4] | [5] | [6]

S=C(S)OC1CC2CC1C1CCCC21 (stereo unspecified)
inactive: [1] | [2] | [3] | [4] | [5] | [6]

CSC(N)=NCCC[C@H](N)C(=O)O
inactive: [1] | [2] | [3] | [4] | [5] | [6]

OCC1O[C@H](O)C(Cl)C(O)C1O (stereo partly specified)
inactive: [1] | [2] | [3] | [4] | [5] | [6]

NC1CONC1=O (stereo unspecified)
inactive: [1] | [2] | [3] | [4] | [5] | [6]

CCCN(CCc1ccccc1)C1CCc2c(O)cccc2C1 (stereo unspecified)
inactive: [1] | [2] | [3] | [4] | [5] | [6]

CN1C2CCC1CC(OC(c1ccccc1)c1ccccc1)C2 (stereo unspecified)
inactive: [2] | [3] | [4] | [5] | [6]
active: [1] 10 µM

CCOC(=O)C12CC1/C(=N/O)c1ccccc1O2 (stereo unspecified)
inactive: [1] | [2] | [3] | [4] | [5] | [6]

OCC1NCC(O)C(O)C1O (stereo unspecified)
inactive: [1] | [2] | [3] | [4] | [5] | [6]

O=C(O)C1CN(CCCP(=O)(O)O)CCN1 (stereo unspecified)
inactive: [1] | [2] | [3] | [4] | [5] | [6]

Cc1ccccc1CNc1ncnc2c1ncn2C1OC(CO)C(O)C1O (stereo unspecified)
inactive: [1] | [2] | [3] | [4] | [5] | [6]
